Assay results: PubChem BioAssay (NCI)
About 83,000 compounds went through this panel and 20% of them were active in at least one assay; those are over-represented in the sample as a whole.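 Growth was measured after 48 h exposure to one concentration of compound in 96-well plates. Values under 10 count as active.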 Unmarked numbers belong to inactive results. Calls of active or inactive are those of the source.

Columns and labels:
Test in all cases: NCI-60 one-dose screen, 48 h (100 = growth as untreated, 0 = no growth, -100 = all killed)
Conditions in all cases: 10 µM unless noted
[1] = test system: DU-145 prostate
[2] = test system: K-562 leukemia
[3] = test system: MALME-3M melanoma
[4] = test system: MDA-MB-231 breast
[5] = test system: RXF 393 renal
[6] = test system: SF-268 CNS
[7] = test system: SF-295 CNS
[8] = test system: SF-539 CNS
[9] = test system: UACC-257 melanoma
[10] = test system: M14 melanoma

Row | Compound | growth [1] | growth [2] | growth [3] | growth [4] | growth [5] | growth [6] | growth [7] | growth [8] | growth [9] | growth [10]
1 | N#Cc1cc(-c2nc3ccccc3s2)c(=O)n(NS(=O)(=O)c2ccccc2)c1N | 116% | 104% | 112% | 91% | 113% | 97.4% | 111% | 100% | 111% | 107%
2 | c1ccc(-c2cn3c(ccc4ccccc43)n2)cc1 | 87.8% | 20.8% | 80.7% | 55.8% | 86% | 74.7% | 60.2% | 62.6% | 78.9% | 32.2%
3 | NNC(=O)c1ccc(-n2nc(-c3ccccc3)c3ccccc32)cc1 | 79.7% | 84.1% | 90.2% | 63.9% | 61.7% | 64% | 75.2% | 82.8% | 99.5% | 77%
4 | COc1cc(/C(C)=C(\c2ccc(Cl)cc2)c2ccc(OCCN(C)C)cc2)ccc1F | 67.9% | 8.38% (active) | -7.62% (active) | 50.8% | 60.5% | 70.8% | 89.7% | 71.7% | -4.66% (active) | 31.5%
5 | O=C(Cc1ccc(/C=C/C(=O)c2nccs2)cc1)Nc1ccccc1 | 105% | 23.3% | 98.4% | 94.8% | 103% | 95% | 97.1% | 99.9% | 88.6% | 93.1%
6 | COc1cc2oc(-c3cccc(C(=O)Nc4ccc5c(c4)OCO5)c3)cc(=O)c2c(O)c1OC | 80.4% | 94.5% | 88.1% | 68.1% | 81.5% | 58.7% | 92.1% | 88.8% | 78.2% | 89.7%
7 | O=C(Nc1ccc(Cl)cc1)c1cc(NCc2cc(O)ccc2O)ccc1O | 100% | 41.9% | 80.2% | 69.1% | 67.1% | 77.2% | 116% | 43.5% | 77.3% | 102%
8 | CCCOC(=O)N[C@H]1CCc2c(Cl)c(OC)c(OC)c(OC)c2-c2ccc(SC)c(=O)cc21 | 3.02% (active) | 9.67% (active) | 25.2% | -16.7% (active) | 24.3% | 24.7% | 17.5% | 3.18% (active) | 72.4% | -13.6% (active)
9 | COC(=O)C(OC(C)=O)C(OC(C)=O)c1ccc(OC)c(OC)c1 (stereo not given) | 102% | 83.2% | 104% | 92.7% | 125% | 99.6% | 101% | 105% | 82.5% | 93.9%
10 | O=C(Nc1cccc(C2=NCCN2)c1)c1ccc(-c2ccc(C(=O)Nc3cccc(C4=NCCN4)c3)cc2)cc1 | 39.1% | 35.5% | 9.06% (active) | 79.6% | 122% | 90.2% | 71.1% | 97.5% | 36.7% | 77.7%
11 | CNC(=O)c1cccc(Cn2nc(C)c(NC(=O)c3ccc(COc4ccc(C(F)(F)F)cc4C)cc3)c2C)c1 | 58.9% | 23.3% | 77.5% | 79.4% | 70.4% | 61.9% | 27.9% | 71.7% | 8.63% (active) | 41.6%
12 | O=S(=O)(NCCNc1nccc(-c2c(-c3cccc(F)c3)nc3sccn23)n1)c1ccccc1 | 40% | 23.9% | 68.5% | 66% | 64.1% | 43.5% | 47.4% | 65.5% | 65.3% | 41.4%
13 | CC1=CCC(OC(=O)C(C)(O)CCC(O)(C(=O)OC2(C)C=CC(O)(C(C)C)CC2)C(C)C)(C(C)C)CC1 (stereo not given) | 113% | 105% | 97.2% | 100% | 98.5% | 101% | 101% | 103% | 106% | 102%
14 | CC1(C)CC[C@]23CC[C@]4(C)[C@H](CC[C@@H]5[C@@]6(C)CCCNC(C)(C)[C@@H]6CC[C@]54C)[C@H]2[C@H]1OC3 | -8.9% (active) | -39.7% (active) | -63.4% (active) | -62.8% (active) | -65.3% (active) | 38.2% | -65% (active) | 38.7% | 45.1% | -77.2% (active)
15 | CCN(CC)CC[n+]1cc2cc(OC)c(OC)cc2c2ccc3cc4c(cc3c21)OCO4 | 1.33% (active) | 2.65% (active) | -2.49% (active) | -19.5% (active) | -39.1% (active) | -16% (active) | -2.66% (active) | -14.7% (active) | 18% | -54.2% (active)
16 | CSc1nc2sc3cccc(Cl)c3n2c(=N)c1C#N | 105% | 106% | 95.3% | 90.1% | 131% | 102% | 108% | 109% | 108% | 102%
17 | O=S(=O)(NCCNc1nccc(-c2c(-c3cccc(F)c3)nc3sccn23)n1)c1ccc(Cl)cc1 | 54.2% | 41.3% | 82.6% | 91.1% | 69% | 52.9% | 63.7% | 82.5% | 88.7% | 56.6%
18 | CCOc1cccc(-c2nc(N)nc(Nc3ccccc3SSc3ccccc3Nc3nc(N)nc(-c4cccc(OCC)c4)n3)n2)c1 | 83.9% | 68.9% | 97% | 51.7% | 92.4% | 25.1% | 5.56% (active) | 93.2% | 118% | 69.4%
19 | O=C(O)c1ccc(NCc2cn(-c3ccc(C(F)(F)F)cc3)nc2-c2ccc(C(=O)O)cc2)cc1 | 115% | 105% | 127% | 111% | 112% | 97.8% | 100% | 97% | 109% | 106%
20 | CCN1C(=O)/C(=C/C(=O)OC)S/C1=N\NC(=O)c1cc2ccc1/C=C\c1ccc(cc1)/C=C\2 | 108% | 54.2% | 91.9% | 96.1% | 101% | 97.8% | 96.9% | 90.2% | 92.7% | 87.1%
21 | CCN(CC)CCCC(C)Nc1cc(O)cc2cccnc12 (stereo not given) | 113% | 87.4% | 128% | 69.4% | 105% | 98.6% | 104% | 103% | 93.8% | 113%
22 | O=C(N/N=C/c1ccc(Oc2ccccc2)cc1)c1cnn2c1NC(c1ccccc1)C2 (stereo not given) | 49.2% | 46.4% | 20.5% | 72.8% | 71.5% | 64.5% | 18.6% | 37.5% | 59.8% | 46.2%
23 | COc1ccc(/C=C(\C#N)n2nc3cccc(F)c3n2)cc1 | 103% | 82.8% | 100% | 112% | 104% | 104% | 99.9% | 101% | 95.5% | 105%
24 | N/C(=N\C(N)=N\c1nc2ccccc2s1)c1cccc(Cl)c1 | 89.6% | 72.8% | 102% | 73.7% | 115% | 83.6% | 12% | 99.2% | 113% | 96.1%
25 | Cc1cccc(NC(=O)Nc2ccc(-n3cnc4cc(-c5ccc(O)cc5)ccc43)cc2)c1 | 33.9% | 14.2% | 28.4% | 47.3% | 58.4% | 42.3% | 18.4% | 29.1% | 32.3% | 21.4%
26 | CCCCCCCCOc1ccc(/C=N/Nc2cc(C)nc3ccc(Br)cc23)cc1 | 33.5% | 10.7% | 40.8% | 33.2% | 88.3% | 86.3% | 78.8% | 32.6% | 84% | 53.6%
